# Assay outcomes (PubChem BioAssay)
# Sampled rows, rich in hits. Any-hit rate of the full collection: about 18%.
# LDHA block = qHTS assay for inhibitors of human lactate dehydrogenase | L-lactate dehydrogenase A chain (Homo sapiens), P00338 | purified LDHA, NADH/diaphorase-resazurin fluorescence; stronger effect = lower value | activity change, % (values are at about 110 or 230 µM) | 0.15% of 480,000 active | AID 1347041, 2019; in the data active = activity change below about -30%; inconclusive = mostly about -25% to -30%;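 note: plate controls were DMSO wells for no effect and wells without enzyme for full effect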
#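 Enzyme activity of human lactate dehydrogenase 5 (2 nM; 0.06 mM NADH, 0.2 mM pyruvate, 5 min, RT) is measured via a resazurin/diaphorase fluorescence readout of residual NADH.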
# RORgamma inh = qHTS for inhibitors of ROR gamma transcriptional activity | Nuclear receptor ROR-gamma (Mus musculus), P51450 | Drosophila S2 Gal4-RORgamma UAS-luciferase reporter, 20 h | Potency, µM (highest dose often 53.6 µM), for inactives: at the top dose activity change, negative = inhibition, hits mostly inhibitors | 5.4% of 310,000 active; note: potency is the fitted concentration of half-maximal effect; nearly all actives have a fitted effect of over 60% in size
# Target sequence (P51450 whole entry, looked up, the tested form may be a part): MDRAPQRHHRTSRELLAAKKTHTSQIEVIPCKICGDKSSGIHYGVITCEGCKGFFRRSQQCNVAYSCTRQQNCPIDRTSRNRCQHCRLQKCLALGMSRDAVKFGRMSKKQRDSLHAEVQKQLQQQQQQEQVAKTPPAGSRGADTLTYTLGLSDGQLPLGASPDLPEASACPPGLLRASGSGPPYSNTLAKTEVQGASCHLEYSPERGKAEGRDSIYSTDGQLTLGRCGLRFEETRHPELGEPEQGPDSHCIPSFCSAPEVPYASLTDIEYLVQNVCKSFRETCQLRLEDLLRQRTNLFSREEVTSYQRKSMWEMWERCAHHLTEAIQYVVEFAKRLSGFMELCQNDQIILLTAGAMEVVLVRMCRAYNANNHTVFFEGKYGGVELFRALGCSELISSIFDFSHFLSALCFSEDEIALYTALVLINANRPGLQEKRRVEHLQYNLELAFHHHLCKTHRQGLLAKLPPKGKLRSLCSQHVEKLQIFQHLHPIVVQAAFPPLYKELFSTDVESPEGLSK
#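 In this cell-based reporter format, copper sulfate (700 uM final) drives Gal4–ROR gamma fusion expression from a metallothionein promoter in Drosophila Schneider cells; compounds preincubated 1 hr, reporter read after 20 hr at ambient temperature.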
# TDP1 cell CPT = qHTS for Inhibitors of human tyrosyl-DNA phosphodiesterase 1 (TDP1): qHTS in cells in presence of CPT; chicken DT40 Tdp1-/-;hTDP1 cells + 20 nM CPT, ATP luminescence, 48 h; Potency, µM (doses to about 46.2 µM), for inactives: top-dose activity change, negative = growth inhibition, most hits filed as inhibitors; 12% of 420,000 active; note: potency is the fitted concentration of half-maximal effect; nearly all actives have a fitted effect of over 55% in size
#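 Chicken DT40 Tdp1-/- cells complemented with human TDP1, 400 cells/well, exposed to compounds plus 20 nM camptothecin for at least 48 h at 37 C; viability read as ATP content by CellTiter-Glo luminescence.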
# IL1B secr inh = qHTS for Inhibitors of Inflammasome Signaling: IL-1-beta AlphaLISA Primary Screen; activity change, % at 57.5 µM; THP-1 LPS/ATP IL-1B secretion, AlphaLISA, 16 h; stronger effect = lower value; 4.7% of 360,000 active; AID 743279, 2014; in the data active = activity change below about -50%; inconclusive = mostly about -30% to -49%
#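 THP-1 cells pretreated 1 hr with compounds (up to 57.5 uM final), then stimulated with LPS (250 ng/mL final) plus ATP (1.25 mM final); secreted IL-1B measured by AlphaLISA after 16 hr, decreased signal indicating inhibition.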
# Gal4-VP16 FLuc = VP16 counterscreen qHTS for inhibitors of ROR gamma transcriptional activity | AID 2546, 2010 | Potency, µM (series often up to 53.6 µM), inactives show top-dose activity, negative = inhibition, hits mostly inhibitors | 3.5% of 310,000 active | Drosophila S2 Gal4-VP16 UAS-luciferase, luminescence, 20 h;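 note: Gal4-VP16 expression switched on by copper sulfate through the metallothionein promoter; potency is the fitted concentration of half-maximal effect; nearly all actives have a fitted effect of over 50% in size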
# TDP1 cell noCPT = qHTS for Inhibitors of human tyrosyl-DNA phosphodiesterase 1 (TDP1): qHTS in cells in absence of CPT; DT40 Tdp1-/- hTDP1 cells, no CPT, ATP luminescence, 48 h; Potency, µM (top dose mostly 46.2 µM), for the others: at the top dose activity change, negative = growth inhibition, actives largely listed as inhibitors; 15% of 420,000 active; AID 686978, 2013; note: potency is the fitted concentration of half-maximal effect; nearly all actives have a fitted effect of over 55% in size
#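 Stably hTDP1-transfected Tdp1-null chicken DT40 cells were treated with library compounds minus camptothecin and grown for at least 48 hr at 37 °C, after which cellular ATP was quantified by luminescence.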
# * marks the source's active call; other numbers are inactive results; ? = inconclusive; / = no result shown; [ ] = remark or other dose. Unless noted, calls come from the whole dose curve; as a rule, active = well fitted curve in the direction sought with a large enough effect; inconclusive = small, poorly fitted or top-dose-only effect, or another doubt; inactive = no such curve, though single readings can be large; an effect the other way counts as inactive or inconclusive. Unless noted, % is set by controls: 0 for no effect and ±100 for the full control effect.
SMILES,LDHA block,RORgamma inh,TDP1 cell CPT,IL1B secr inh,Gal4-VP16 FLuc,TDP1 cell noCPT
O=C1C(C=NCc2ccccn2)=C(O)c2ccccc21,-3,2.5µM*,3%,0,5µM*,-9%
CC1CCCC(NC(=O)c2nn(C)c3c2CS(=O)(=O)c2ccccc2-3)C1C (stereo not given),0,3%,?,6,-1%,9.2µM*
Cc1ccc2nc(N)nnc2c1,-5,/,?,-3,/,0.52µM*
O=c1cc(-c2ccccc2Cl)oc2ccc([N+](=O)[O-])c(O)c12,5,-13%,?,11,3%,?
Cc1ccccc1OCC(O)CN(Cc1ccccc1)Cc1ccccc1 (stereo not given),-3,/,/,/,/,/
C=CCNc1nnc(SC2CC(=O)N(c3ccc(OC)cc3)C2=O)s1 (stereo not given),-9,4.5µM*,3.7µM*,-11,13µM*,4.6µM*
CCCN1CCC(=O)N(C(CSc2ccc(Br)cc2)Cc2ccccc2)CC1 (stereo not given),/,23%,/,/,-9%,/
COc1ccc(Cl)cc1NC(=O)COC(=O)CC(C)(C)CC1=NS(=O)(=O)c2ccccc2N1,-12,/,?,/,/,21µM*
COCCn1c(SCC(=O)Nc2cc(C)cc(C)c2)nc2ccccc2c1=O,-7,38%,?,-14,-4%,?
Cc1ccc(/C=N/Nc2ccnc3cc(Cl)ccc23)c(C)c1,-11,?,6.5µM*,-77*,8.9µM*,12µM*
COc1ccc(CN(CCC#N)C(=S)NC(=O)c2ccccc2)cc1,-4,0.32µM*,?,-17,0.56µM*,?
O=c1c2cc(Cl)ccc2ncn1Cc1nc(-c2ccccc2)no1,3,/,/,/,/,/
COc1ccc(-c2c(C)nc3c(-c4ccccn4)cnn3c2N)cc1,-14,5µM*,?,-28,10µM*,18µM*
Cc1cc(N2CCOCC2)nc2ccc(NC(=O)CCC(=O)N3CCN(c4ccc(F)cc4)CC3)cc12,6,19%,9.2µM*,16,-18%,8.2µM*
COc1ccc(-c2c(C)nc3c(-c4ccsc4)cnn3c2N)cc1,-6,-34%,?,-4,?,?
CCc1ccc(NC(=O)CSc2nc3ccccc3c(=O)n2CCCC(=O)NCCCN2CCOCC2)cc1,-4,-38%,-2%,-103*,-4%[10 µM],?
O=C(NNc1nc(-c2ccc(Br)cc2)cs1)c1ccco1,-8,5.6µM*,18µM*,-2,?,16µM*
CC(C)(C)NC(=O)C(C1CC1)n1c(=O)c(-c2cc3ccccc3[nH]2)nc2ccccc21 (stereo not given),4,/,18µM*,-14,/,?
O=C(Nc1cccc(Cl)c1)C1CCN(c2cnc3ccccc3n2)CC1,9,/,/,/,/,/
CCCCN(C)CCNC(=O)c1ccc(Cn2c(=S)[nH]c3ccc(Br)cc3c2=O)cc1,-2,?,26µM*,0,?,?
Cc1ccc(C(=O)NCC(c2ccco2)N2CCc3ccccc32)cc1 (stereo not given),-3,/,10µM*,?,/,13µM*
CC(C(=O)Nc1ccc(N2CCOCC2)cc1)N1C(=O)c2ccccc2C1=O (stereo not given),6,-1%,-12%,24,-6%,-2%
O=C(Nc1ccccc1N1CCCC1)c1cccc(-c2cc3ccccc3oc2=O)c1,-2,?,?,-1,-6%,21µM*
Cc1cc(N2CCN(C)CC2)nc2ccc(NC(=O)CCC(=O)NCCC(C)C)cc12,-9,26%,-3%,1,-13%[10 µM],-26%
Cc1nn(-c2ccccn2)c2c1-c1nc(N3CCOCC3)ncc1CC2,-5,-3%,18µM*,-8,0%,23µM*
